Data published in PubChem BioAssay (NCI).
This is part of a sample that, as a whole, favours compounds with a hit. Of some 83,000 tested, about 20% had one in any assay.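 Note: values are percent growth. 100 is the growth of untreated cells, values between 100 and 0 indicate rising inhibition; between -100 and 0 indicates cell death.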 Values without a mark were called inactive. Calls of active or inactive are those of the source. Rule for the calls: active = growth percent below 10; inactive = the rest.

These compounds were tested on KM12 colon (assay: NCI-60 one-dose screen, 48 h (100 = growth as untreated, 0 = no growth, -100 = all killed)). Settings: 10 µM unless noted.
With `CC1Cc2cc(F)ccc2-n2cccc21` (stereo not given) the growth was 110%. Compound `Cc1c(O)c(N=Nc2ccc(C(=O)O)c(O)c2)c2ccccc2c1O` has a growth of 98.3%. In the case of `COc1ccc(-c2nc(Nc3nc4ccccc4[nH]3)nc(N)c2C#N)cc1`, the growth was 108%. For `CC(C)(C)c1ccc([I+]c2ccc(C(C)(C)C)cc2)cc1`, the growth was -30.6% (active). `C=CN(C)S(C)(=O)=O` gave a growth of 33.6%. `CCOC(=O)C1CCCN1C(=O)C1(NC(C)=O)CCCC1` (stereo not given) gave a growth of 91.2%. `COc1cc(OC)c(NC(=O)n2ncc3cc(Nc4ncnc5ccccc45)ccc32)cc1Cl` was tested, and the growth was 104%. With `Cc1ccc([C@@H]2C[C@H](O)Cc3ccccc3N2)s1` the growth was 109%. In the case of `CCCCCCCCCCC1OC(C)CC(C)O1` (stereo not given), the growth was 103%. For `CCc1c(C)c2ccc(OCC(=O)N=Nc3c(O)[nH]c4ccccc34)c(C)c2oc1=O`, the growth was -23.4% (active). For `COc1ccccc1Cn1cc2c(c1)-c1oncc1CC2`, the growth was 6.78% (active). With `CC[C@H](Nc1ncnc2nc[nH]c12)c1nc2cccc(NCc3ccc(C(=O)NO)nc3)c2c(=O)n1-c1ccccc1` the growth was 60.9%. `COc1ccc(CNCCCN2C(=O)c3ccc4c5c(ccc(c35)C2=O)C(=O)N(CCCNCc2ccc(OC)c(OC)c2OC)C4=O)c(OC)c1OC` was tested, and the growth was -89.9% (active). `O=C(N/N=C/c1coc2ccccc2c1=O)c1cc2oc(-c3ccccc3)cc2[nH]1` showed a growth of 101%. Compound `CCOC(=O)c1cc(C(=O)c2ccc(Br)cc2)n2cc(C)cc(C)c12` has a growth of 98.9%. In the case of `O=C(/C=C1\C(=O)N(Cc2ccccc2)c2ccccc21)c1ccc(OCCN2CCCCC2)cc1`, the growth was 80.6%. In the case of `Cc1nnc(/N=C2\NC(=O)/C(=C/C=C/c3ccccc3)S2)s1`, the growth was 42.7%. In the case of `O=c1oc2ccc3ccccc3c2cc1-c1ccnc2[nH]c(=S)[nH]c(=O)c12`, the growth was 101%. In the case of `Cn1cnc2nc[nH]c2c1=S`, the growth was 105%. Compound `COc1ccc(Cn2cc3c(c2-c2ccc(O)cc2)CCc2cnoc2-3)cc1` has a growth of 11.8%. `CC(Br)c1nc2ccccc2cc1C(N)=O` (stereo not given) was tested, and the growth was 105%. In the case of `c1cc(C2CCCCC2)ccc1OCCCCCCN1CCNCC1`, the growth was 6.42% (active). `CC(O)CN(CC(C)O)N(CC(C)O)CC(C)O` (stereo not given) was tested, and the growth was 109%. Work on `COc1ccc2nc3cc(Cl)ccc3c(NCCCNC(C)=O)c2c1` yielded a growth of 30.7%. Compound `O=C1N/C(=N\c2nnc(-c3ccc(O)cc3)s2)S/C1=C\c1ccccc1O` has a growth of 96.7%. With `CCCCCc1ccnc(CC(=O)c2ccc(OC)cc2)c1` the growth was 99.9%. With `NC(=O)CC(NC(=O)COc1ccc(Cl)cc1Cl)C(=O)O` (stereo not given) the growth was 104%. `COc1cc2ncnc(Nc3ccc4c(cnn4C(=O)Nc4ccccc4)c3)c2cc1OC` gave a growth of 93.5%. `CCC(C)(CC)c1ccc(O)c(C)c1` was tested, and the growth was 107%. With `CC(O)C(N)=O` (stereo not given) the growth was 103%. `CCCCCCCCC1OC1CCCCCCCC(=O)O` (stereo not given) showed a growth of 104%. `CC(=O)NCCN` gave a growth of 113%. `COc1cc(NC(C)CCCN)c2nc(C)ccc2c1OC` (stereo not given) was tested, and the growth was 103%. `O=C1/C(=C\c2cn(-c3nc(N4CCOCC4)nc(N4CCOCC4)n3)c3ccccc23)c2ccccc2N1c1c(Cl)cccc1Cl` gave a growth of 88.5%. `Cc1cc2c(-c3nc4ccccc4n3C)c(O)c(O)cc2c(O)c1-c1c(C)cc2c(-c3nc4ccccc4n3C)c(O)c(O)cc2c1O` gave a growth of 24.7%. Compound `O=C(CN1CCN(c2cccc(Cl)c2)CC1)N1CCN(c2nnc(-c3ccc(Cl)cc3)c(-c3ccc(Cl)cc3)n2)CC1` has a growth of 57.6%. With `CCCC(=O)NNc1[nH]c(-c2cc(OC)c(OC)c(OC)c2)cc1C(=O)OCC` the growth was 125%. For `CSCc1ncc(-c2ccc(C(F)(F)F)cc2)c(NC2CCCCCC2)n1`, the growth was 52.1% [25 µM]. With `CCOC1=C(Cl)C(=O)C(OCC)=C(Cl)C1=O` the growth was 98.3%. Compound `CC(=O)c1nn(-c2ccc(C)cc2)cc1C(=O)c1cc2c(ccc3ccccc32)oc1=O` has a growth of 95.1%.
